CHO-K1 Ca antag = nonselective inhibitor or artifact in parental CHO-K1 cells | ATP-induced calcium, Fluo-8 fluorescence | inhibition, % at 3 µM | actives 0.6% (n = 360,000) | AID 602250;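 active means inhibition above a per-plate cutoff, the plate's mean sample inhibition plus 3 SD, cut at about 24% in these data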
ANO1 activ = activators or potentiators of mouse TMEM16A chloride channel | Q8BHY3 | HEK293 TMEM16A/YFP-H148Q/I152L, iodide quench fluorescence; stronger effect = lower value | B-score at 10 µM | actives 0.3% (n = 340,000);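 active means fluorescence-ratio B-score plate-corrected deviation score at least 3 library SD below zero, with starting fluorescence score within 5 deviations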;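 further: channel opened by trigger with iodide after compound preincubation; score built on the fluorescence ratio of max minus min over baseline; more negative score means more quench and so TMEM16A activation or potentiation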
TMEM16A inh = blocks the mouse calcium-activated chloride channel TMEM16A. normalized B-score (activity score, 25-100; higher = stronger inhibition) at 10 µM. AID 588511. HEK293 TMEM16A/YFP iodide influx fluorescence, ionomycin. actives 1.2% (n = 310,000). Q8BHY3;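 active means ratio plate-corrected score three or more library SD toward inhibition, starting fluorescence score within five deviations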;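 further: score derived from kinetic fluorescence span divided by baseline fluorescence per well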
M1 ag parental = counter-screen for M1 agonists: effect in parental CHO-K1 cells. Fluo-8 calcium fluorescence; scaled to maximal ATP response, vehicle zero. activation, % at 3 µM. actives 0.48% (n = 360,000). AID 602248; in the data active means activation above about 15%;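 further: untransfected CHO-K1 host cells lacking M1 receptor as counterscreen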
NTR1 agonist = agonists of human neurotensin receptor NTR1; NTR1-U2OS beta-arrestin-GFP spot imaging, agonist mode; activation, % at 20 µM; actives 0.17% (n = 330,000); AID 493036;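 active means activation at or above 40% of the spot to cytoplasm intensity ratio, with at least 20 cells analyzed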
M1 PAM parental = nonselective activator or artifact in parental CHO-K1 calcium assay; ATP EC20, Fluo-8 calcium fluorescence; 0% at ATP EC20, 100% at ATP max; activation, % at 3 µM; actives 0.02% (n = 360,000);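 active means activation above the run cutoff, the mean activation of all test compounds plus 3 SD, cut at about 40% in these data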;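 further: peak over basal fluorescence ratio in a 140 s read after ATP addition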
TMEM16A reconf = TMEM16A (mouse) chloride channel inhibition, re-confirmation; shares compounds with TMEM16A inh; HEK293 TMEM16A/YFP-H148Q, iodide quench fluorescence; ionomycin added to raise cell calcium; inhibition, % at 10 µM; actives 39% (n = 2,300); AID 652189;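 active means mean duplicate percent inhibition, scaled so buffer wells are 0 and the reference blocker 100, over three buffer SD above buffer mean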
HEK293 Ca mobil = counter-screen for TMEM16A inhibitors: effect on calcium mobilization. calcium response (% of ionomycin), % at 10 µM. shares compounds with TMEM16A inh. AID 652231. TMEM16A/YFP HEK293, Fluo4 calcium mobilization. actives 2% (n = 2,300);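 active means duplicate-averaged calcium signal over 20% of the ionomycin maximum, relative to buffer baseline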;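 further: each well's signal is peak minus trough fluorescence divided by its pre-addition baseline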
YFP-HEK293 quench = acts in parental YFP-HEK293 cells lacking TMEM16A, counter-screen. shares compounds with TMEM16A inh. iodide YFP quench, ionomycin. YFP ratio F(max-min)/F0 at 10 µM. 2,300 tested, under 10 active;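 active means yellow fluorescent protein signal ratio exceeding the buffer control mean by over 5 SD of those controls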;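 further: ratio is mean of duplicate wells from kinetic YFP trace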
ClC-1 inh = blocks the rat ClC-1 voltage-dependent chloride channel; CHO ClC-1-YFP, iodide influx fluorescence quench; iodide control reads 0, buffer control 100; AID 652236; shares compounds with TMEM16A inh; ratio percent, % at 10 µM; 2,300 tested, under 10 active;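 active means duplicate-mean ratio percent above the mean of iodide-only control wells, which defines zero, plus 5 of their SD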;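 further: higher percent means stronger block of ClC-1 iodide influx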
Target sequence (P35524 whole entry, looked up): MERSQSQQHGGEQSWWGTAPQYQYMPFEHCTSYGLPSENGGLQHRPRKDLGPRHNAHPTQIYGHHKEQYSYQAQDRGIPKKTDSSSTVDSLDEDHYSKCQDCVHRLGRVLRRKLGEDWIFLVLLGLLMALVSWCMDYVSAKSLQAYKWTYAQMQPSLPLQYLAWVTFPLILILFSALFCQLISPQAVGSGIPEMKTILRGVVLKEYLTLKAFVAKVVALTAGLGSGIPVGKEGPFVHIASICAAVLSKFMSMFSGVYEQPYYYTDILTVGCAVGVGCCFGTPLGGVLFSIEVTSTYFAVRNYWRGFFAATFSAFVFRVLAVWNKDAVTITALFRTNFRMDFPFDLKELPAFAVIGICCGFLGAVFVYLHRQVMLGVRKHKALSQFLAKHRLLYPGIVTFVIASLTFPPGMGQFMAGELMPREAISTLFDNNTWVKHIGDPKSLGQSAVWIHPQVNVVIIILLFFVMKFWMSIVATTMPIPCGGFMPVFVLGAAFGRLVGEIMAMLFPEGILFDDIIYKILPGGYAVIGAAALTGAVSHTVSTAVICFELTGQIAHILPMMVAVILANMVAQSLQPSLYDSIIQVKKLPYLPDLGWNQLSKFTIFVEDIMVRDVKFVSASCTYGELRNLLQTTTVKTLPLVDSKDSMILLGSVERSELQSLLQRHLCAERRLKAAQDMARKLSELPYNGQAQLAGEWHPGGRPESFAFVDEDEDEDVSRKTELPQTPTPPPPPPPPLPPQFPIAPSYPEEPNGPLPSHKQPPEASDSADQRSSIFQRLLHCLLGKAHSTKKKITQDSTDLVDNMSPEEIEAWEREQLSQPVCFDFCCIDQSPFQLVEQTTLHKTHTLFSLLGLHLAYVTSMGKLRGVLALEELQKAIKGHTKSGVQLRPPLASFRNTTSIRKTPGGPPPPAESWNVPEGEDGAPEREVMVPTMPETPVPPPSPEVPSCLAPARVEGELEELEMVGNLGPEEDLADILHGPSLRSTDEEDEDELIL
Large screens that a line does not name were inactive (follow-up assays come after a bar, where shown). Rows were chosen to be rich in hits. Some 2.2% of all compounds tested hit in one or more screens of this group.

CCOC(=O)[C@@H]1[C@H]2COc3cc(OC)ccc3[C@@H]2N2C(=O)N(c3ccc(C(F)(F)F)cc3)C(=O)[C@@]12C	none
O=S1(=O)CC(N2CCN(Cc3ccccc3F)CC2)CN1Cc1cn(Cc2cccc(Cl)c2)nn1 (stereo not given)	none (no result: ANO1 activ, TMEM16A inh, NTR1 agonist)
C[C@H](CO)N1C[C@H](C)[C@H](CN(C)S(=O)(=O)c2ccccc2)Oc2c(NS(C)(=O)=O)cccc2C1=O	none (no result: TMEM16A inh)
Cc1oc(-c2ccc(Cl)cc2)nc1CN1CCCC(C(=O)N2CCN(C(=O)c3ccco3)CC2)C1 (stereo not given)	TMEM16A inh 25 | TMEM16A reconf 18% | HEK293 Ca mobil inactive | YFP-HEK293 quench inactive | ClC-1 inh inactive
O=C(Nc1ccncc1)c1ccc(Cl)c(S(=O)(=O)N2CCCCC2)c1	TMEM16A inh 25 | TMEM16A reconf inactive | HEK293 Ca mobil inactive | YFP-HEK293 quench inactive | ClC-1 inh inactive
CCSc1n[nH]c2nc3c(c(=O)n12)C1(CCCC1)Cc1ccccc1-3	none
C[C@@H]1ON(C)[C@H]2C[C@H]3c4[nH]c5ccccc5c4CCN3C(=O)[C@@H]12	none (no result: ANO1 activ, TMEM16A inh, NTR1 agonist)
CCOC(=O)/C=c1\s/c(=C\c2ccc3cc(OC)ccc3c2)c(=O)n1CC(=O)NCc1ccc2c(c1)OCO2	none | TMEM16A reconf 31.0% | HEK293 Ca mobil inactive | YFP-HEK293 quench inactive | ClC-1 inh inactive
C[C@]12CC[C@H]3[C@@H](CCC4=CC(=O)CC[C@@]43C)[C@@H]1CC[C@@H]2C(=O)CO	none
CCCCn1nnnc1C1(C)CCC(=O)N1CCc1ccc(OC)c(OC)c1 (stereo not given)	none (no result: ANO1 activ, TMEM16A inh, NTR1 agonist)
CCOC(=O)/C(=C\c1ccc(Cl)cc1)c1nc2sc(C)c(C)c2c(=O)[nH]1	TMEM16A inh 25 | TMEM16A reconf 19% | HEK293 Ca mobil inactive | YFP-HEK293 quench inactive | ClC-1 inh inactive
C/C=C1\COC(C(=O)NCc2ccccc2)(C(F)(F)F)C=C1C=C(C)C (stereo not given)	TMEM16A inh 100 | TMEM16A reconf inactive | HEK293 Ca mobil inactive | YFP-HEK293 quench inactive | ClC-1 inh inactive
N#CC1(Nc2cccc(Br)c2)C(=O)Nc2ccccc21 (stereo not given)	TMEM16A inh 100 | TMEM16A reconf 64% | HEK293 Ca mobil inactive | YFP-HEK293 quench inactive | ClC-1 inh inactive
O=C(Nc1ccc(C(=O)N2CCCCC2)cc1)C1CC1	none (no result: ANO1 activ, TMEM16A inh, NTR1 agonist)
CC(C(=O)O)c1ccc2c(c1)[nH]c1ccc(Cl)cc12 (stereo not given)	TMEM16A inh 25 | TMEM16A reconf inactive | HEK293 Ca mobil inactive | YFP-HEK293 quench inactive | ClC-1 inh inactive
CN(C)S(=O)(=O)c1cccc(NC(=O)CSc2ncnc3ccccc23)c1	TMEM16A inh 25 | TMEM16A reconf inactive | HEK293 Ca mobil inactive | YFP-HEK293 quench inactive | ClC-1 inh inactive
COC(=O)c1ccc(COc2ccc(/C=C(\C#N)c3nc4ccccc4[nH]3)cc2OC)o1	none
CC(C)c1nc(SCC(=O)Nc2nc3c(s2)CCCC3)c2ccccc2n1	TMEM16A inh 25 | TMEM16A reconf inactive | HEK293 Ca mobil inactive | YFP-HEK293 quench inactive | ClC-1 inh inactive
CC(OC(=O)c1ccc(NC(=O)CC#N)cc1)C(=O)Nc1nc(-c2ccccc2)cs1 (stereo not given)	TMEM16A inh 100 | TMEM16A reconf 22.0% | HEK293 Ca mobil inactive | YFP-HEK293 quench inactive | ClC-1 inh inactive
O=C(Nc1nnc(C2CC2)s1)c1ccc(Cl)c(S(=O)(=O)N2CCc3ccccc3C2)c1	TMEM16A inh 100 | TMEM16A reconf 26.5% | HEK293 Ca mobil inactive | YFP-HEK293 quench inactive | ClC-1 inh inactive
CCOc1ccc(C(=O)COC(=O)Cn2[nH]c(=O)c3ccccc3c2=O)cc1	none (no result: ANO1 activ, TMEM16A inh, NTR1 agonist)

Assay outcomes (PubChem BioAssay)
